Results filed as inconclusive are left out. A number with no mark means an inactive call. The source made the active and inactive calls. Calls follow the shape of the dose curve; as a rule, active = well fitted inhibition curve with a large enough effect; inconclusive = small, poorly fitted or top-dose-only effect; inactive = no such curve, though single readings can be large or run the other way.
These molecules were tested against Cytochrome P450 2C9 (Homo sapiens) (UniProt P11712) (assay: qHTS Assay for Inhibitors and Substrates of Cytochrome P450 2C9 (AID 883; also: nearly all actives have a fitted effect of over 60% in size)). Settings: recombinant CYP2C9, luciferin-H luminescence, 60 min; series mostly up to 11.4 µM; activity change, negative = inhibition: at the top concentration.
Chain of Cytochrome P450 2C9 (Homo sapiens) (P11712 whole entry, looked up): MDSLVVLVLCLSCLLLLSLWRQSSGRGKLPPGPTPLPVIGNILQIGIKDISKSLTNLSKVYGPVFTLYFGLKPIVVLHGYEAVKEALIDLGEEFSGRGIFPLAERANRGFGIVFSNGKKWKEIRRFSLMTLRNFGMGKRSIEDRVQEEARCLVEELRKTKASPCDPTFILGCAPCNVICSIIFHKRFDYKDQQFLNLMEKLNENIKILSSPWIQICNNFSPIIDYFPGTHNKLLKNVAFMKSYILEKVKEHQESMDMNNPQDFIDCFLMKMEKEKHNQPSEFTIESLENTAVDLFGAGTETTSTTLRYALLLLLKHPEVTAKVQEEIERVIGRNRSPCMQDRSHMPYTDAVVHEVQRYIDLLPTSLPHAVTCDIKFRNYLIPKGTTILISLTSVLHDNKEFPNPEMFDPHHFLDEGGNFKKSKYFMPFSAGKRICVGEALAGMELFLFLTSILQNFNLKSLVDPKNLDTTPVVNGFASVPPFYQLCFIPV
Experimental: NIH Molecular Libraries Screening Centers Network [MLSCN] NIH Chemical Genomics Center [NCGC] MLSCN Grant: None NCGC Assay Overview: The P450 gene superfamily is involved in the metabolism and clearance of xenobiotics. This assay used human CYP2C9 to measure the hydroxylation of deoxyluciferin (Luciferin-H; P450 Glo-Buffer) to luciferin. The luciferin is then measured by luminescence after the addition of a luciferase detection reagent. Luciferin-H concentration in the assay was equal to its Michaelis constant KM for CYP2C9. Inhibitors and some substrates limit the production of luciferin, and decrease measured luminescence.
NCGC Assay Protocol Summary: Two uL of enzyme and substrate mix (final concentrations: 10nM CYP2C9, 100uM Luciferin-H, 25mM KPO4) were dispensed into a white, solid bottom 1536-well microtiter plate. 23nL of compound was transferred by a pin tool. The plate was incubated at 37C for 10 min. Two uL of an NADPH regeneration solution (Promega supplied reagent) was dispensed and the reaction was allowed to continue for 60 min at 37C. Then the reaction was stopped by reconstituted P450 Glo-Buffer. After another 20 min of incubation the plate was read on the ViewLux (Perkin Elmer) at 60 sec exposure and 2x2 binning. This protocol was carried out with Promega-Glo reagents and further information can be found at http://www.promega.com/tbs/tb325/tb325.pdf. Data were normalized to the to AC100 inhibition (57uM sulphaphenazole). Keywords: P450, CYP2C9, Luciferase, MLSMR, MLSCN, NIH Roadmap, qHTS, NCGC
For COc1ccc2ccccc2c1/C=C\C(=O)c1ccccc1, the Potency was 1260 nM (active).
N[C@@H](Cc1ncccn1)C(=O)O was tested, and the “activity change, negative = inhibition” value was 30.9%.
For CC(C)N(Cc1ccccc1)S(=O)(=O)c1n[nH]c(C(C)(C)C)n1, the Potency was 3980 nM (active).
With O=C(N/N=C\c1ccc2c(c1)CCC2)c1ccccc1O the “activity change, negative = inhibition” value was 167%.
c1ccc(CSCCc2ccncc2)cc1 was tested, and the Potency was 316 nM (active).
For O=[N+]([O-])c1ccc(S(=O)(=O)Cc2ccccc2)c2nonc12, the Potency was 316 nM (active).
In the case of NCCSC[C@H](N)C(=O)O, the “activity change, negative = inhibition” value was 45.3%.
In the case of C[C@H]1CCCC=CC2C[C@H](OC(=O)CN(C)C)C[C@@H]2[C@@H](O)/C=C\C(=O)O1 (stereo not given in full), the “activity change, negative = inhibition” value was 45.5%.
With Nc1c(S(=O)(=O)O)cc(Nc2cccc(S(N)(=O)=O)c2)c2c1C(=O)c1ccccc1C2=O the Potency was 3160 nM (active).
In the case of O=C(O)CCCCCC[C@@H]1C(=O)NC(=O)N1CC[C@@H](O)C1CCCCC1, the “activity change, negative = inhibition” value was 8.74% [at 57.1 µM].
In the case of NS(=O)(=O)c1cc(Br)c(N=Nc2ccc(O)c3ncccc23)c(Br)c1, the “activity change, negative = inhibition” value was 254%.
For O=C(O)CCC/C=C\C[C@H]1[C@@H](/C=C\[C@@H](O)C2Cc3ccccc3C2)[C@H](F)C[C@H]1O, the “activity change, negative = inhibition” value was -21.9% [at 57.1 µM].
With COc1cccc2[nH]c(-c3ccccn3)nc12 the “activity change, negative = inhibition” value was -15.7%.
In the case of Cc1cc(O)c(C(C)C)cc1C1(c2cc(C(C)C)c(O)cc2C)OC(=O)c2ccccc21, the Potency was 316 nM (active).
For ON(CCc1ccncc1)Cc1ccccc1, the Potency was 3980 nM (active).
In the case of C[C@H]1[C@H](O)[C@@H](C)C=CC=CC=CC=CC=CC=CC=C[C@H](O[C@@H]2O[C@@H](C)[C@H](O)[C@@H](N)[C@@H]2O)C[C@@H]2O[C@](O)(C[C@@H](O)C[C@@H](O)[C@@H](O)CC[C@@H](O)C[C@@H](O)CC(=O)O[C@H]1C)C[C@H](O)[C@H]2C(=O)O, the “activity change, negative = inhibition” value was 7.32%.
With O=C(O)c1cscc1Cc1cccs1 the “activity change, negative = inhibition” value was 14.8%.
With COc1ccccc1CCn1c(=O)c(-c2ccc(F)cc2)nc2cncnc21 the Potency was 3980 nM (active).
CCn1cc(C(=O)O)c(=O)c2ccc(Cc3ccccc3)nc21 was tested, and the “activity change, negative = inhibition” value was -9.19% [at 57.1 µM].
In the case of C[C@@H](COc1ccc(/C=C\c2ccccc2)cc1)[N+](C)(C)C, the “activity change, negative = inhibition” value was 53.8% [at 57.1 µM].
Cc1ccc(C2=C(Cl)C(=O)C(c3ccc(C)cc3)=C(Cl)C2=O)cc1 was tested, and the Potency was 1580 nM (active).
Oc1ccc(Cl)cc1Cc1cc(Cl)cc(Cc2cc(Cl)ccc2O)c1O was tested, and the Potency was 2510 nM (active).
In the case of N=c1ccn2c(n1)O[C@@H]1[C@@H](O)[C@H](CO)O[C@H]12, the “activity change, negative = inhibition” value was 30.2% [at 57.1 µM].
For CCCC[C@]1(C2CCCC2)Cc2cc(OCC(=O)O)c(Cl)c(Cl)c2C1=O, the Potency was 2510 nM (active).
In the case of N#C/C(=C\Nc1ccccn1)C(=O)c1ccco1, the Potency was 3160 nM (active).
With CCN(CC)[C@@H](C)C(=O)N1c2ccccc2Sc2ccccc21 the “activity change, negative = inhibition” value was -25.4% [at 57.1 µM].
In the case of O=C(O)[C@H]1C[C@H](C(=O)O)N1, the “activity change, negative = inhibition” value was -12.9% [at 57.1 µM].
c1cc(CSSCc2ccncc2)ccn1 was tested, and the Potency was 1580 nM (active).
In the case of Cc1cc(SCC(=O)c2ccc(Br)cc2)cc(C)[o+]1, the Potency was 2510 nM (active).
In the case of Cn1c(=O)c2[nH]c(SCc3ccccn3)nc2n(C)c1=S, the Potency was 3160 nM (active).
C[C@H]1C[C@@H]2[C@H]3CCC4=CC(=O)C=C[C@@]4(C)[C@]3(Cl)[C@@H](Cl)C[C@]2(C)[C@]1(O)C(=O)COP(=O)(O)O was tested, and the “activity change, negative = inhibition” value was -10.4%.
For N#CCCn1c(=O)c(CCc2ccccc2)nc2cnc(Oc3ccccc3)nc21, the Potency was 7940 nM (active).
In the case of O=C1c2ccccc2C(=O)c2c1ccc(N1C(=O)c3ccccc3C1=O)c2-c1c(N2C(=O)c3ccccc3C2=O)ccc2c1C(=O)c1ccccc1C2=O, the “activity change, negative = inhibition” value was -1.95%.
In the case of Oc1c(Br)cc(CN(Cc2cc(Br)c(O)c(Br)c2)C2CCCCC2)cc1Br, the Potency was 2510 nM (active).
FC(F)(F)c1nc2nc(Cl)c(Cl)nc2n1CCCN1CCOCC1 was tested, and the Potency was 2510 nM (active).
With N=C1C=CC(=C(c2ccc(N)cc2)c2ccc(N)cc2)C=C1 the “activity change, negative = inhibition” value was -22.8%.
For Cc1cc(N2CCOCC2)nc2ccc(Cc3ccc4nc(N5CCOCC5)cc(C)c4c3)cc12, the Potency was 3980 nM (active).
Nc1ccc(N(S(=O)(=O)c2ccccc2)S(=O)(=O)c2ccccc2)c(Cl)c1 was tested, and the Potency was 3160 nM (active).
For COc1ccc(Cc2ccccc2C(=O)O)c2ccccc12, the Potency was 3980 nM (active).
With CC1=c2c(oc3cc(O)c(Nc4c(C)cc(O)cc4O)c(C)c23)=CC(=O)C1=Nc1c(C)cc(O)cc1O the Potency was 3160 nM (active).
% is scaled to controls: 0 for no effect and ±100 for the full control effect; potency is read from the fitted curve at half-maximal effect.
